Results as given in ChEMBL document CHEMBL1961873, “Compounds: GSK PKIS; Assays: Nanosyn kinase panel” (2012).

What was measured:
[1] = target: T1, Inhibitor of nuclear factor kappa-B kinase subunit epsilon (Homo sapiens) (UniProt Q14164); details: at 1 µM;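 note: reported values are averaged percent inhibition figures against human IKKε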
T1 sequence (whole entry): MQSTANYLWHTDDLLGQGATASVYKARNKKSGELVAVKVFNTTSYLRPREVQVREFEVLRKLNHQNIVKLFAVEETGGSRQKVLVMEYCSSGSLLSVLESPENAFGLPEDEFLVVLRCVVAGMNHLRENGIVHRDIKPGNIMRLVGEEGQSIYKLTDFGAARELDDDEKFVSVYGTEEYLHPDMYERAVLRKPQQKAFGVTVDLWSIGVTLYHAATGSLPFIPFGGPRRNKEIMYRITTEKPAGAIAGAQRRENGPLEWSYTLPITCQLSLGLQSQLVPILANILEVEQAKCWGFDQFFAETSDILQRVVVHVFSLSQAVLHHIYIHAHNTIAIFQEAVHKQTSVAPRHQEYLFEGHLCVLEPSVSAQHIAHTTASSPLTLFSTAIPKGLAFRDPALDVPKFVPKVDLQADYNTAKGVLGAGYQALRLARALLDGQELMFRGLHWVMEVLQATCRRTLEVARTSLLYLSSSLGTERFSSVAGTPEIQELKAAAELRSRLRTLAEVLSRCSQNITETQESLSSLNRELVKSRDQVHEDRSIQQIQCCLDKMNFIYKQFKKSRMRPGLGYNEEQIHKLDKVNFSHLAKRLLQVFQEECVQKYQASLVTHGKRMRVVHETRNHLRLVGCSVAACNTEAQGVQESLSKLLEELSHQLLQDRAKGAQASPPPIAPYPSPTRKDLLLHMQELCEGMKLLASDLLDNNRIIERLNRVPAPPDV

[2] = target: T2, Serine/threonine-protein kinase Nek1 (Homo sapiens) (UniProt Q96PY6); details: at 0.1 µM
T2 sequence (whole entry): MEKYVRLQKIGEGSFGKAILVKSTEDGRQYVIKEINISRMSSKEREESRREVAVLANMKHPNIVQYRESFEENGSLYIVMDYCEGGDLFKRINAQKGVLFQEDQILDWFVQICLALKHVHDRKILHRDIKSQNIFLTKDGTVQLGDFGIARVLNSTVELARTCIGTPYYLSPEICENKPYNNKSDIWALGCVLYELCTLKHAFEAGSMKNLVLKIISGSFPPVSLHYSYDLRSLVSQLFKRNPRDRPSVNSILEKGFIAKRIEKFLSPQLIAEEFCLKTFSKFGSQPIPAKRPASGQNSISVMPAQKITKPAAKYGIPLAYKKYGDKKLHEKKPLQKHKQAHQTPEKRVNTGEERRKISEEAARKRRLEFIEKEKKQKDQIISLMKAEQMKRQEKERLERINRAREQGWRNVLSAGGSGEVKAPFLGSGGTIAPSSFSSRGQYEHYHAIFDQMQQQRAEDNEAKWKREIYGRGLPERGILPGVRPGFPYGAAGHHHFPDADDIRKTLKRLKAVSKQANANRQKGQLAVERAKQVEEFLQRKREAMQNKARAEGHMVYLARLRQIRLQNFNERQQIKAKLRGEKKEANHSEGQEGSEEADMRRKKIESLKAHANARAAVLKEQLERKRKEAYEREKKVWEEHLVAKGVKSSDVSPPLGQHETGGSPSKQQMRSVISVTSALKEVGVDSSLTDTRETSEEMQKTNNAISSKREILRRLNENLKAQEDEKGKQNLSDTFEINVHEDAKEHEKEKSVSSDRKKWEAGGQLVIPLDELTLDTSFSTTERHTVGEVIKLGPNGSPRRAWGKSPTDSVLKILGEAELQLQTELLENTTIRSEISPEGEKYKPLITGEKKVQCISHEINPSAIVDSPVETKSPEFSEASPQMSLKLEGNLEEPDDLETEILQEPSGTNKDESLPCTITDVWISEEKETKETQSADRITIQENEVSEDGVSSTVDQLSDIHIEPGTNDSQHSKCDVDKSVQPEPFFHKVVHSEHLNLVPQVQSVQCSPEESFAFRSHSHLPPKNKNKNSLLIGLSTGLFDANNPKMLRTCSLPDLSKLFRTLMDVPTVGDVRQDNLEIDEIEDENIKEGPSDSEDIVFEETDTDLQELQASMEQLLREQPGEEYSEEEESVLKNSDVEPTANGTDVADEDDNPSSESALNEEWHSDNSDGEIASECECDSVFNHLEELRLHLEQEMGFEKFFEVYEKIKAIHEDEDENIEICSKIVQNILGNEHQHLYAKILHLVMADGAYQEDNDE

[3] = target: T2, Serine/threonine-protein kinase Nek1 (Homo sapiens); details: at 1 µM
[4] = target: T3, Serine/threonine-protein kinase Nek2 (Homo sapiens) (UniProt P51955); details: at 0.1 µM
T3 sequence (whole entry): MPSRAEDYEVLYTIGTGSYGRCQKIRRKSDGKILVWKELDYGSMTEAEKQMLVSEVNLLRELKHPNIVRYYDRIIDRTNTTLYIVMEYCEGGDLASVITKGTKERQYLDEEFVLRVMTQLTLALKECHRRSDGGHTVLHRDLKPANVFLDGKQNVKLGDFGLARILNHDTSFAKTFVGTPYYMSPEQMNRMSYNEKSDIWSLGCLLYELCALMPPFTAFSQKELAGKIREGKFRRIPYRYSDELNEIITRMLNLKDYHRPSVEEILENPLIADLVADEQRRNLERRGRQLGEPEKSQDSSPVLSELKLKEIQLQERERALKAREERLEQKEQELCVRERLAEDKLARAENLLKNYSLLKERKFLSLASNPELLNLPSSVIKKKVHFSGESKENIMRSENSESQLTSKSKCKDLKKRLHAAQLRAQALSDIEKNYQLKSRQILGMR

[5] = target: T3, Serine/threonine-protein kinase Nek2 (Homo sapiens); details: at 1 µM
[6] = target: Serine/threonine-protein kinase Nek6 (Homo sapiens) (UniProt Q9HC98); details: at 0.1 µM
[7] = target: Serine/threonine-protein kinase Nek6 (Homo sapiens) (UniProt Q9HC98); details: at 1 µM
[8] = target: Serine/threonine-protein kinase Nek7 (Homo sapiens) (UniProt Q8TDX7); details: at 0.1 µM
[9] = target: Serine/threonine-protein kinase Nek7 (Homo sapiens) (UniProt Q8TDX7); details: at 1 µM
[10] = target: Serine/threonine-protein kinase PLK1 (Homo sapiens) (UniProt P53350); details: at 0.1 µM
[11] = target: Serine/threonine-protein kinase PLK1 (Homo sapiens) (UniProt P53350); details: at 1 µM
[12] = target: T4, Dual specificity protein kinase TTK (Homo sapiens) (UniProt P33981); details: at 0.1 µM
T4 sequence (whole entry): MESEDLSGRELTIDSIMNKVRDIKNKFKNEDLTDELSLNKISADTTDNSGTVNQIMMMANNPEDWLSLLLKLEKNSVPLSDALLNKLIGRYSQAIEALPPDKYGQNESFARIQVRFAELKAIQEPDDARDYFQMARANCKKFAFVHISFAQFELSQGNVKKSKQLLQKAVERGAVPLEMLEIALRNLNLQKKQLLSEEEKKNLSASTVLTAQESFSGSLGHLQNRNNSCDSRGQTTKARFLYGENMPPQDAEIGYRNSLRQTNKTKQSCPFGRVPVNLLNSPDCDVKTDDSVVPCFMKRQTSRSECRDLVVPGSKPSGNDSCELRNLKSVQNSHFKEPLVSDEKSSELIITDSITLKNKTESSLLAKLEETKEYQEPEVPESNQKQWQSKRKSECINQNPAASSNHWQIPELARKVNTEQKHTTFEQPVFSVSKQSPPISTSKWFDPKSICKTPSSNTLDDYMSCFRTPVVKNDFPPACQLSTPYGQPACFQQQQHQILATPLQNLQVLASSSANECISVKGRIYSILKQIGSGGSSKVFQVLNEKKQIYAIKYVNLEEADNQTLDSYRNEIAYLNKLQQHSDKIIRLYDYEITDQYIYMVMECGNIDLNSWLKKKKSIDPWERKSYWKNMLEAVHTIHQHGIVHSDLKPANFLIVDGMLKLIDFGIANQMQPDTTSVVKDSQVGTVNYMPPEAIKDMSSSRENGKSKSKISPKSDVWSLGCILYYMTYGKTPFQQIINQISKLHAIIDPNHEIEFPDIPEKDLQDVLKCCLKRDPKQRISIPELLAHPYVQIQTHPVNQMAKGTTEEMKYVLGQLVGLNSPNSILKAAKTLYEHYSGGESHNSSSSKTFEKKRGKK

[13] = tested on: T5, Receptor-type tyrosine-protein kinase FLT3 (Homo sapiens), P36888 [D835Y]; details: at 1 µM
T5 sequence (whole entry): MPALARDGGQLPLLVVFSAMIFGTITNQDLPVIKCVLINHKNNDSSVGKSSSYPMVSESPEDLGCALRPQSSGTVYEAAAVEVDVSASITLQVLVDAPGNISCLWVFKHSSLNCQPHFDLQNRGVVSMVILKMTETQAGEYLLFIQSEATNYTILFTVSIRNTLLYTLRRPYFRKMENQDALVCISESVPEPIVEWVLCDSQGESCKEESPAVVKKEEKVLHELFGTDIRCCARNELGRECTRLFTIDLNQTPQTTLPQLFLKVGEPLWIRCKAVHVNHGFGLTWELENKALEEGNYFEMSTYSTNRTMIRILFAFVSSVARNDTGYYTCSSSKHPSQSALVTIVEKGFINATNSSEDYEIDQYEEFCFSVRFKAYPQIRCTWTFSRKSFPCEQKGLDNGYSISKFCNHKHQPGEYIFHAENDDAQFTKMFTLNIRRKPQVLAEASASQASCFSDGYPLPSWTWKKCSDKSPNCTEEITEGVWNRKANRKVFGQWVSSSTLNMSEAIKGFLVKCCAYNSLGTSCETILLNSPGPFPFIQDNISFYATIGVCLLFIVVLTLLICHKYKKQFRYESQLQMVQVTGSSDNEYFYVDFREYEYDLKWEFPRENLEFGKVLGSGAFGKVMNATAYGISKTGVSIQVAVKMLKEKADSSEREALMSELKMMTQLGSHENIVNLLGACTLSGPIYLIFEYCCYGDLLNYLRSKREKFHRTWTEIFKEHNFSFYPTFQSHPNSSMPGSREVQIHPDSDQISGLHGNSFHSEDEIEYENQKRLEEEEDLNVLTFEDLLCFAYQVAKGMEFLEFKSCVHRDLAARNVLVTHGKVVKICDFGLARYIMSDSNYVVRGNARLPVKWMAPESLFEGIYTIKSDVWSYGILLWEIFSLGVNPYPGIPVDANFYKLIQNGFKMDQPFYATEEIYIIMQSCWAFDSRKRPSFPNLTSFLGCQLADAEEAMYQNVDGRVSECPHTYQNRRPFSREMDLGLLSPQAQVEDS

[14] = target: Vascular endothelial growth factor receptor 3 (Homo sapiens) (UniProt P35916); details: at 0.1 µM
[15] = target: Vascular endothelial growth factor receptor 3 (Homo sapiens) (UniProt P35916); details: at 1 µM
[16] = target: Macrophage colony-stimulating factor 1 receptor (Homo sapiens) (UniProt P07333); details: at 0.1 µM
[17] = target: Macrophage colony-stimulating factor 1 receptor (Homo sapiens) (UniProt P07333); details: at 1 µM
[18] = target: Tyrosine-protein kinase Fyn (Homo sapiens) (UniProt P06241); details: at 0.1 µM
[19] = target: T6, Serine/threonine-protein kinase Nek9 (Homo sapiens) (UniProt Q8TD19); details: at 0.1 µM
T6 sequence (whole entry): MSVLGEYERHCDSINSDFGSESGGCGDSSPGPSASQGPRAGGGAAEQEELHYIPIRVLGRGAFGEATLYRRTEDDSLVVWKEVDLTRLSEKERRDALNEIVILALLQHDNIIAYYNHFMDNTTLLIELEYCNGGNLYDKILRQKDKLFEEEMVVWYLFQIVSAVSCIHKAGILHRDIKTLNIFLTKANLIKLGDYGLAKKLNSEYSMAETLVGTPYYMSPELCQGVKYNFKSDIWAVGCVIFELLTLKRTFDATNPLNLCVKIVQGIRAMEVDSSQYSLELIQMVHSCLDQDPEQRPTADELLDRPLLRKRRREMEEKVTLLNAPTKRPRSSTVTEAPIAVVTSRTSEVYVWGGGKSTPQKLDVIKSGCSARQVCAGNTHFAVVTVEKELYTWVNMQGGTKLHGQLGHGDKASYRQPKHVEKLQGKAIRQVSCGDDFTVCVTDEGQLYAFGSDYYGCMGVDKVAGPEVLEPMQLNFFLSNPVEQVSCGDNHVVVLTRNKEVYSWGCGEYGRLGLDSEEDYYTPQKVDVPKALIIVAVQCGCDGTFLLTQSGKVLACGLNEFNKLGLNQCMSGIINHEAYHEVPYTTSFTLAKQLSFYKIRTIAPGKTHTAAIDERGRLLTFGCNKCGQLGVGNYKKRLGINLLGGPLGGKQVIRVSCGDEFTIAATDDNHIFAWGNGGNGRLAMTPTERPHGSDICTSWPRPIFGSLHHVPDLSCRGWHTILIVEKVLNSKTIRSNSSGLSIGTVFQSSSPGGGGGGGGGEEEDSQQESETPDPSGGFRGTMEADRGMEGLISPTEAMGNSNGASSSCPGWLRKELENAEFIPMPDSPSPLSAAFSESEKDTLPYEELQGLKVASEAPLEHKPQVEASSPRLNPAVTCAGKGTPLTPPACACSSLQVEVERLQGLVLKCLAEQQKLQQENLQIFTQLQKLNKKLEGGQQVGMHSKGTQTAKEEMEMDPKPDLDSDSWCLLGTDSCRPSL

[20] = target: T6, Serine/threonine-protein kinase Nek9 (Homo sapiens); details: at 1 µM

Serine/threonine-protein kinase Nek7 (Homo sapiens), sequence (Q8TDX7 whole entry, looked up): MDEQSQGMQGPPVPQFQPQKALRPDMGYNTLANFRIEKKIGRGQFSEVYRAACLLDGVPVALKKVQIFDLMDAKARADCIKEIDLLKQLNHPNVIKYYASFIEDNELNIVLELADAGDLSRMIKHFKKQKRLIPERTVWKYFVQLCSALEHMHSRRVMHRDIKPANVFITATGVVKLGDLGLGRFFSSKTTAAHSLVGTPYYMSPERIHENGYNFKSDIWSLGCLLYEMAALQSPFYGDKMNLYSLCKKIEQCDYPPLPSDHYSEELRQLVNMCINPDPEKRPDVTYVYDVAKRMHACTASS
Macrophage colony-stimulating factor 1 receptor (Homo sapiens), sequence (P07333 whole entry): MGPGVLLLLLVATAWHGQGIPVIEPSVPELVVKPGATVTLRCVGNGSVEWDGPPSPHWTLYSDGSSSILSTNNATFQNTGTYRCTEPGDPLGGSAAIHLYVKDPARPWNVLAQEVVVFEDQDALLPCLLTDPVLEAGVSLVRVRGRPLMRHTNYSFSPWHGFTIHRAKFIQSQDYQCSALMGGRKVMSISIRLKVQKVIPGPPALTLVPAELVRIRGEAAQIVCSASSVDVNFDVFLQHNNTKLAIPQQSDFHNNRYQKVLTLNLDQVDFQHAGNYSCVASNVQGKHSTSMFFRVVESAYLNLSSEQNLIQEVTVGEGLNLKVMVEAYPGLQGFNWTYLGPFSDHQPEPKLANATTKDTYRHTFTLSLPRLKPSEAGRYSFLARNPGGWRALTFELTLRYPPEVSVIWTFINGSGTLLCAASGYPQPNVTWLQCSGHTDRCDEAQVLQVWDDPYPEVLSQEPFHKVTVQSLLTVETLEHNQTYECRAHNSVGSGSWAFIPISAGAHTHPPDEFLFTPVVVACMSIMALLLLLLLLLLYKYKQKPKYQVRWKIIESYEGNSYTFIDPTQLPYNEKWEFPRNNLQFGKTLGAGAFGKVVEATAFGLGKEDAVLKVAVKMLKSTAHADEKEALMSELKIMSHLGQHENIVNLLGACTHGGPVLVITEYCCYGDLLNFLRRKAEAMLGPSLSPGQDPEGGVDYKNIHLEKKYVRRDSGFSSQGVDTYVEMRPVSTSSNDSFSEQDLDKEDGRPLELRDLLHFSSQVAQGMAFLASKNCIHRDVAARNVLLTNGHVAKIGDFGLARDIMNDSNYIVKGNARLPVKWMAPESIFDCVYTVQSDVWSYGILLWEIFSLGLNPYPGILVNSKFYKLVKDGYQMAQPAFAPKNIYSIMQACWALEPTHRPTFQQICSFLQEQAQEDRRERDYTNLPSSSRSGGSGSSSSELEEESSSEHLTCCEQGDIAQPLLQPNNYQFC
Serine/threonine-protein kinase PLK1 (Homo sapiens), sequence (P53350 whole entry): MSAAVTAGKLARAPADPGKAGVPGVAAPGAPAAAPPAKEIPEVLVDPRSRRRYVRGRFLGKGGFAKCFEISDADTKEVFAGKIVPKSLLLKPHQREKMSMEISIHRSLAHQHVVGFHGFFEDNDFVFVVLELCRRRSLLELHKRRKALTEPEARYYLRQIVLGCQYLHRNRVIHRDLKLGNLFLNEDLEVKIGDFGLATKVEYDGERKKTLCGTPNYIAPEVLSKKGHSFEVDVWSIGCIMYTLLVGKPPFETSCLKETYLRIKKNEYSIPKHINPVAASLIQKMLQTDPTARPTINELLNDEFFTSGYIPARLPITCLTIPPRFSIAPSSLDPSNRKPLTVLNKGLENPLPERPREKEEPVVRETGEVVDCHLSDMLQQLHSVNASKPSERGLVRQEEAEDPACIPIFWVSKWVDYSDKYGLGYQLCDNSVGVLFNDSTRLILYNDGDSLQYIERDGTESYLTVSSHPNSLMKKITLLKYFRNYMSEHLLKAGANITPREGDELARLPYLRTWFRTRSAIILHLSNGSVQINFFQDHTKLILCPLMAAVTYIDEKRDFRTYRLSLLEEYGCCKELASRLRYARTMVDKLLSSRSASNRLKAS
Vascular endothelial growth factor receptor 3 (Homo sapiens), sequence (P35916 whole entry): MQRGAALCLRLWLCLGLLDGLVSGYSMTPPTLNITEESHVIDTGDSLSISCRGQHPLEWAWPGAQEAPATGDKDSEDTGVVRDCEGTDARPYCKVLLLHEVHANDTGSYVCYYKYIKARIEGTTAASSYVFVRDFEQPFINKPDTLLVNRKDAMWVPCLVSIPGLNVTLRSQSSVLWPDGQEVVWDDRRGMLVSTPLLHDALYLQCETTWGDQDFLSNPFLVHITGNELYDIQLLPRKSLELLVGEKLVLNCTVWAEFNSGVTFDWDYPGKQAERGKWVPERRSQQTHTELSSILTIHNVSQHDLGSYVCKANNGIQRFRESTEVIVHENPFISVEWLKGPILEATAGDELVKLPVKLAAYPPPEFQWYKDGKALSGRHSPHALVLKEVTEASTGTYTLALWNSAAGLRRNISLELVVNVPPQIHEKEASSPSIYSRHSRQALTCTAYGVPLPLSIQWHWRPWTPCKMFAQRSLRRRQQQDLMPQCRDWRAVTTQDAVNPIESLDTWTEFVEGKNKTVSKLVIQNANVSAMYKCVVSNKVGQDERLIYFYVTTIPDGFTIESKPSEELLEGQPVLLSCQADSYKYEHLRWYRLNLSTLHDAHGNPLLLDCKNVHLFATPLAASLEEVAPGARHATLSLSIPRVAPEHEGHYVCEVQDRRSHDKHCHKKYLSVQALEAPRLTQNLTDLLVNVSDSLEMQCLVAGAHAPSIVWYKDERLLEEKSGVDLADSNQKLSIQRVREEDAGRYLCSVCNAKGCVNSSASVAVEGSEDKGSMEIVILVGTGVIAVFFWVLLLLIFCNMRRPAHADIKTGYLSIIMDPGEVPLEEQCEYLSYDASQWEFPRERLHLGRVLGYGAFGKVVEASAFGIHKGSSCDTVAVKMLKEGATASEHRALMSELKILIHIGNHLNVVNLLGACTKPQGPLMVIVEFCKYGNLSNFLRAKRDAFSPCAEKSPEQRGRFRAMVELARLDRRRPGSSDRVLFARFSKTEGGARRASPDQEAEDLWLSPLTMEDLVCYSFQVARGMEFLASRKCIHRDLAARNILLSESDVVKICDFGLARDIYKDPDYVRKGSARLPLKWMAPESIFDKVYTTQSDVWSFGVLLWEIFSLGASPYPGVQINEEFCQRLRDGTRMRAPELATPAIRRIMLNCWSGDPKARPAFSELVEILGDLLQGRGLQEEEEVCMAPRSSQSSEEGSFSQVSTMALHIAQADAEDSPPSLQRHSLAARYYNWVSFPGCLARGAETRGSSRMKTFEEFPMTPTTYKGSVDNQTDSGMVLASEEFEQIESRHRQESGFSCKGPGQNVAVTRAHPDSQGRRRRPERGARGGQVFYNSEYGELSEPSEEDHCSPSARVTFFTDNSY
Serine/threonine-protein kinase Nek6 (Homo sapiens), sequence (Q9HC98 whole entry): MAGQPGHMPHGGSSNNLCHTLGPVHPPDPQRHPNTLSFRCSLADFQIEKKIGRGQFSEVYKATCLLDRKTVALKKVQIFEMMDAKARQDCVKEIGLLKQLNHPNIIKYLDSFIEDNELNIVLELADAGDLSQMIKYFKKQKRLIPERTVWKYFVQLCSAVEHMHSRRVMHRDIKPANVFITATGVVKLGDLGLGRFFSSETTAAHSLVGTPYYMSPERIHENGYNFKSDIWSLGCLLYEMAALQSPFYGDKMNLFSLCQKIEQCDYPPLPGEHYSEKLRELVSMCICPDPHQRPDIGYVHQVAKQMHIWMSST
Tyrosine-protein kinase Fyn (Homo sapiens), sequence (P06241 2-537 limits assumed): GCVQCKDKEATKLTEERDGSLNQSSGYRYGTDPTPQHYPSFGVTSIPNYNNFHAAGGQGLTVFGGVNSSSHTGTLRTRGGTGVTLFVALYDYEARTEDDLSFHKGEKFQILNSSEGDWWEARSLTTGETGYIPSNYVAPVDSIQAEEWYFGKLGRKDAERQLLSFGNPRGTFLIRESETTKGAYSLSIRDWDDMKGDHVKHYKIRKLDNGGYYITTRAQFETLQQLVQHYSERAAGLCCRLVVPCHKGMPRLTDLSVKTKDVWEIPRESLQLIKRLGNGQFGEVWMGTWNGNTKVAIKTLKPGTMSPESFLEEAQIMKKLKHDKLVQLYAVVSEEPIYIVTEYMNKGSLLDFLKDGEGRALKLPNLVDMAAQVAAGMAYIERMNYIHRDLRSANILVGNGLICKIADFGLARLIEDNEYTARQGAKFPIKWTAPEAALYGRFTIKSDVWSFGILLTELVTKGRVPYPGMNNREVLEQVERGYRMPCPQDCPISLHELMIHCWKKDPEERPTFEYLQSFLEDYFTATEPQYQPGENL

| Structure (SMILES) | inhibition [1] | inhibition [2] | inhibition [3] | inhibition [4] | inhibition [5] | inhibition [6] | inhibition [7] | inhibition [8] | inhibition [9] | inhibition [10] | inhibition [11] | inhibition [12] | inhibition [13] | inhibition [14] | inhibition [15] | inhibition [16] | inhibition [17] | inhibition [18] | inhibition [19] | inhibition [20] |
| --- | --- | --- | --- | --- | --- | --- | --- | --- | --- | --- | --- | --- | --- | --- | --- | --- | --- | --- | --- | --- |
| c1ccc(-c2n[nH]cc2-c2ccnc(-c3ccc(OCCN4CCOCC4)cc3)c2)nc1 | -6.6% | 1.71% | -2.23% | -2.95% | -2.74% | -1.49% | -2.27% | -5.33% | -3.67% | -1.38% | -1.28% | -2.01% | 1.73% | -0.95% | 8.44% | 2.4% | 8.98% | -0.84% | – | – |
| O=C1NC(=O)C(c2cccc(Cl)c2)=C1Nc1ccc(Cl)c(C(=O)O)c1 | 6.69% | 2.39% | 1.69% | 3.91% | 3.63% | 2.53% | 5.19% | 2.65% | 1.25% | 4.93% | 2.75% | 5.47% | -3.79% | 3.32% | 12.2% | -0.3% | 10.7% | 0.43% | -5.63% | 2.04% |
